{"source": "PubChem BioAssay (NCATS)", "note": "Values joined by “and” are separate entries in the source; they are usually repeats but may differ in a detail not shown here. Equal values may be shown once. A number with no mark means an inactive call. Records with an inconclusive call do not appear. Active and inactive are the calls of the source. Calls follow the shape of the dose curve; as a rule, active = well fitted curve in the direction sought with a large enough effect; inconclusive = small, poorly fitted or top-dose-only effect, or another doubt; inactive = no such curve, though single readings can be large; an effect the other way counts as inactive or inconclusive."}
{"target": "Tyrosine-protein phosphatase non-receptor type substrate 1 (Homo sapiens) + Leukocyte surface antigen CD47 (Homo sapiens) (UniProt P78324+Q08722)", "sequence (P78324 whole entry, looked up)": "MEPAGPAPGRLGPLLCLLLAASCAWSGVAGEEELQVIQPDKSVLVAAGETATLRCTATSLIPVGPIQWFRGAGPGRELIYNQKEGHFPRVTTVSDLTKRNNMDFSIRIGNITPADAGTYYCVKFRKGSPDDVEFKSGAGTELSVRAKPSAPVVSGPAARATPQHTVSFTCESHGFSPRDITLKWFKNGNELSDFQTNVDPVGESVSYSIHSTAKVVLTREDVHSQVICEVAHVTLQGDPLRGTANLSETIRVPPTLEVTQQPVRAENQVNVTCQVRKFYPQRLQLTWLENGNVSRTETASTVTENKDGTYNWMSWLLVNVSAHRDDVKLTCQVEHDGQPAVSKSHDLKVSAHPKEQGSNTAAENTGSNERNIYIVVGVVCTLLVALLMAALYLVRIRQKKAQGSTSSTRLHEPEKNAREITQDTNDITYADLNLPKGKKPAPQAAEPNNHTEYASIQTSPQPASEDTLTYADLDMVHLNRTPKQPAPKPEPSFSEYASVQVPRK", "sequence (Q08722 whole entry, looked up)": "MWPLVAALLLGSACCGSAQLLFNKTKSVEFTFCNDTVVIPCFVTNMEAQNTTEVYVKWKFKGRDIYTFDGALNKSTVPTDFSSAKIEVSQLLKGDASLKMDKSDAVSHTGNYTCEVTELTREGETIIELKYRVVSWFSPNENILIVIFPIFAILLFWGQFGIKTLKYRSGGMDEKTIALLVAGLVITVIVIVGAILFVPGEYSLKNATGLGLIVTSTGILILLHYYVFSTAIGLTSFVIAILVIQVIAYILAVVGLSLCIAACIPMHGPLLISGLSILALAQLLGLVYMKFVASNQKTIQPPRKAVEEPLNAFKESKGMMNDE", "test": "CD47-SIRPalpha protein protein interaction - Alpha assay qHTS validation (AID 1347059);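 also: bead proximity luminescence from CD47 binding SIRPalpha after compound preincubation with SIRPalpha; % is scaled to controls: 0 for no effect and ±100 for the full control effect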", "conditions": "AlphaScreen CD47-His/biotin-SIRPalpha binding, LOPAC; series mostly up to 38.3 µM; activity change, negative = inhibition: at the top concentration", "procedure,_shortened": "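SIRPalpha-biotin 25 nM + cpd, 30 min RT, dark; add CD47-His 12.5 nM, 30 min; add Ni-NTA/SAV beads 10 ug/mL, 30 min; AlphaScreen. Buffer PBS pH 7.4 + 0.05% IGEPAL CA-630. Non-biotinylated SIRPalpha as control inhibitor.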", "units": {"activity change, negative = inhibition": "%"}}
{"smiles": "CC(=O)[C@H]1CC[C@H]2[C@@H]3CCC4=CC(=O)CC[C@]4(C)[C@H]3CC[C@]12C", "activity change, negative = inhibition": 1.28}
{"smiles": "CC1=C(C(=O)O)N2C(=O)[C@@H](NC(=O)C(N)c3ccccc3)[C@H]2SC1", "note": "(stereo partly specified)", "activity change, negative = inhibition": 3.49}
{"smiles": "CC1CC2C3CCC4=CC(=O)C=C[C@]4(C)[C@@]3(F)[C@@H](O)C[C@]2(C)[C@@]1(O)C(=O)CO", "note": "(stereo partly specified)", "activity change, negative = inhibition": 4.16}
{"smiles": "Nc1nc(N)c2nc(CNc3ccc(C(=O)NC(CCC(=O)O)C(=O)O)cc3)cnc2n1", "note": "(stereo unspecified)", "activity change, negative = inhibition": 5.71}
{"smiles": "NC(=O)c1ccc2[nH]ccc2c1", "activity change, negative = inhibition": 1.73}
{"smiles": "N[C@@H](Cc1ccc(O)c(O)c1)C(=O)O", "activity change, negative = inhibition": -3.37}
{"smiles": "NC(=O)c1cccc(N)c1", "activity change, negative = inhibition": -0.585}
{"smiles": "O=C(O)C1CCCN(CCC=C(c2ccccc2)c2ccccc2)C1", "note": "(stereo unspecified)", "activity change, negative = inhibition": 2.65}
{"smiles": "CCN1CCCC1CNC(=O)c1cc(S(N)(=O)=O)ccc1OC", "note": "(stereo unspecified)", "activity change, negative = inhibition": 0.649}
{"smiles": "CNS(=O)(=O)CCc1ccc2[nH]cc(C3CCN(C)CC3)c2c1", "activity change, negative = inhibition": -2.76}
{"smiles": "CCN(CC)CCn1c(=O)c(Cc2ccc(OC)cc2)nc2ccccc21", "activity change, negative = inhibition": -4.09}
{"smiles": "CCCCS(=N)(=O)CCC(N)C(=O)O", "note": "(stereo unspecified)", "activity change, negative = inhibition": -2.74}
{"smiles": "COc1cc2nc(N3CCCN(C)CC3)nc(NC3CCN(Cc4ccccc4)CC3)c2cc1OC", "activity change, negative = inhibition": -12.3}
{"smiles": "COc1cc2ncnc(Nc3cccc(Cl)c3)c2cc1OC", "activity change, negative = inhibition": 2.8}
{"smiles": "CC(C)NCC(O)c1ccc(NS(C)(=O)=O)cc1", "note": "(stereo unspecified)", "activity change, negative = inhibition": 1.51}
{"target": "Parathyroid hormone/parathyroid hormone-related peptide receptor (Homo sapiens) (UniProt Q03431)", "sequence (Q03431 whole entry, looked up)": "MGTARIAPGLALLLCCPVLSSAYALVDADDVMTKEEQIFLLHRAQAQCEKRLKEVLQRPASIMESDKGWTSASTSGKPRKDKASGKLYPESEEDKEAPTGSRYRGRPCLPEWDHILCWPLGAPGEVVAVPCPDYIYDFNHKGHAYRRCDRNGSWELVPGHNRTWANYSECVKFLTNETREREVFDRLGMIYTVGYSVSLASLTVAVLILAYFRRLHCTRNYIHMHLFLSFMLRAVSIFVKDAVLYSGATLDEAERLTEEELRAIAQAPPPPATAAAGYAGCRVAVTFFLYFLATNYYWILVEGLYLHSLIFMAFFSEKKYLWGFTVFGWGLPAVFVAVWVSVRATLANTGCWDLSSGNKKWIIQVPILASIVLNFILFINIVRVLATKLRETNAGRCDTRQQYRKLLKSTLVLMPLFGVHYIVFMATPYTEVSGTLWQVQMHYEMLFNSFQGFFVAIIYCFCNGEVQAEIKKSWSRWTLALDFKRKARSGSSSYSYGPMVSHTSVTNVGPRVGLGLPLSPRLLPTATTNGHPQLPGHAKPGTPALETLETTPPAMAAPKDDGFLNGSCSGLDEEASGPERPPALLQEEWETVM", "test": "qHTS for PTHR1 Agonists: Optimization Screen against the NCGC LOPAC library (AID 1347079); also: 0% is about no effect", "conditions": "HEK293 GP2 PTHR1 GloSensor cAMP luminescence, 1 h; series mostly up to 57.1 µM; activation: at the top concentration", "procedure,_shortened": "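HEK-293 GP2 cells, PTHR1 + GloSensor cAMP; 3000 cells/well, o/n. Luciferin + IBMX 0.5mM each (stock), 1 hr 37C. Cpd titration, 1 hr 37C. Lum after 15 min RT. Ctrl M-PTH(1-15) top 10uM.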", "units": {"activation": "%"}}
{"smiles": "CC(=O)[C@H]1CC[C@H]2[C@@H]3CCC4=CC(=O)CC[C@]4(C)[C@H]3CC[C@]12C", "activation": -44.3}
{"smiles": "CC1=C(C(=O)O)N2C(=O)[C@@H](NC(=O)C(N)c3ccccc3)[C@H]2SC1", "note": "(stereo partly specified)", "activation": 49.2}
{"smiles": "CC1CC2C3CCC4=CC(=O)C=C[C@]4(C)[C@@]3(F)[C@@H](O)C[C@]2(C)[C@@]1(O)C(=O)CO", "note": "(stereo partly specified)", "activation": -9.07}
{"smiles": "Nc1nc(N)c2nc(CNc3ccc(C(=O)NC(CCC(=O)O)C(=O)O)cc3)cnc2n1", "note": "(stereo unspecified)", "activation": -7.94}
{"smiles": "NC(=O)c1ccc2[nH]ccc2c1", "activation": 2.92}
{"smiles": "N[C@@H](Cc1ccc(O)c(O)c1)C(=O)O", "activation": -16.3}
{"smiles": "NC(=O)c1cccc(N)c1", "activation": -27.5}
{"smiles": "O=C(O)C1CCCN(CCC=C(c2ccccc2)c2ccccc2)C1", "note": "(stereo unspecified)", "activation": -7.37}
{"smiles": "CCN1CCCC1CNC(=O)c1cc(S(N)(=O)=O)ccc1OC", "note": "(stereo unspecified)", "activation": 62.5}
{"smiles": "CCN(CC)CCn1c(=O)c(Cc2ccc(OC)cc2)nc2ccccc21", "activation": -12.6}
{"smiles": "CCCCS(=N)(=O)CCC(N)C(=O)O", "note": "(stereo unspecified)", "activation": 36.4}
{"smiles": "CCN(CC)CC#CCOC(=O)C(O)(c1ccccc1)C1CCCCC1", "note": "(stereo unspecified)", "activation": -16}
{"smiles": "COc1cc2nc(N3CCCN(C)CC3)nc(NC3CCN(Cc4ccccc4)CC3)c2cc1OC", "activation": 43.7}
{"smiles": "CC(C)NCC(O)c1ccc(NS(C)(=O)=O)cc1", "note": "(stereo unspecified)", "activation": -19}
{"test_system": "not listed separately", "test": "qHTS of pediatric cancer cell lines to identify multiple opportunities for drug repurposing: Primary screen for TC32 cells (AID 1347089); also: nearly all actives have a fitted effect of over 60% in size; also: potency is read from the fitted curve at half-maximal effect; as to activity change, negative = cytotoxic: % is scaled to controls: 0 for no effect and ±100 for the full control effect", "conditions": "TC32 Ewing sarcoma viability, CellTiter-Glo luminescence, 48 h; series mostly up to 45.8 µM; activity change, negative = cytotoxic: at the top concentration", "procedure,_shortened": "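A viability screen of TC32 cells was run over 48 h, with primary MIPE doses spanning 0.78 nM–46 µM and NPC doses 0.59 nM–46 µM. ATP luminescence (CellTiter-Glo) served as the read-out.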", "units": {"activity change, negative = cytotoxic": "%"}}
{"smiles": "C[C@@H]1CN(c2c(F)c(N)c3c(=O)c(C(=O)O)cn(C4CC4)c3c2F)C[C@H](C)N1", "Potency": "inactive"}
{"smiles": "CC1CC2C3CCC4=CC(=O)C=C[C@]4(C)[C@@]3(F)[C@@H](O)C[C@]2(C)[C@@]1(O)C(=O)CO", "note": "(stereo partly specified)", "activity change, negative = cytotoxic": 5.58}
{"smiles": "C[C@@H]1C[C@H]2[C@@H]3CCC4=CC(=O)C=C[C@]4(C)[C@@]3(Cl)[C@@H](O)C[C@]2(C)[C@@]1(OC(=O)c1ccco1)C(=O)CCl", "Potency": "inactive"}
{"smiles": "NC(=O)c1ccc2[nH]ccc2c1", "activity change, negative = cytotoxic": 3.99}
{"smiles": "CN1CCN(c2c(F)cc3c(=O)c(C(=O)O)cn4c3c2OCN4C)CC1", "Potency": "inactive"}
{"smiles": "N[C@@H](Cc1ccc(O)c(O)c1)C(=O)O", "activity change, negative = cytotoxic": 8.41}
{"smiles": "CCc1c2c(nc3ccc(OC(=O)N4CCC(N5CCCCC5)CC4)cc13)-c1cc3c(c(=O)n1C2)COC(=O)[C@]3(O)CC", "Potency": "236 nM (active) and 739 nM (active)"}
{"smiles": "NCCCC(O)(P(=O)(O)O)P(=O)(O)O", "Potency": "inactive"}
{"smiles": "NC(=O)c1cccc(N)c1", "activity change, negative = cytotoxic": 7.31}
{"smiles": "Cc1oc(=O)oc1CN1CCN(c2cc3c(cc2F)c(=O)c(C(=O)O)c2n3C(C)S2)CC1", "note": "(stereo unspecified)", "Potency": "inactive"}
{"smiles": "Nc1nc(=S)c2[nH]cnc2[nH]1", "Potency": "3.33 µM (active)"}
{"smiles": "CCOC(=O)c1ccc(C#Cc2ccc3c(c2)C(C)(C)CCS3)nc1", "Potency": "inactive"}
{"smiles": "COc1nc(N)nc2c1ncn2[C@@H]1O[C@H](CO)[C@@H](O)[C@@H]1O", "Potency": "inactive"}
{"smiles": "O=C(O)C1CCCN(CCC=C(c2ccccc2)c2ccccc2)C1", "note": "(stereo unspecified)", "activity change, negative = cytotoxic": 3.58}
{"smiles": "OC(Cn1cncn1)(Cn1cncn1)c1ccc(F)cc1F", "Potency": "inactive"}
{"smiles": "CCN1CCCC1CNC(=O)c1cc(S(N)(=O)=O)ccc1OC", "note": "(stereo unspecified)", "activity change, negative = cytotoxic": 4.52}
{"smiles": "CCN(CC)CCn1c(=O)c(Cc2ccc(OC)cc2)nc2ccccc21", "activity change, negative = cytotoxic": 14}
{"smiles": "O=S(=O)(c1cccc2cnccc12)N1CCCNCC1", "Potency": "inactive"}
{"smiles": "CCCCS(=N)(=O)CCC(N)C(=O)O", "note": "(stereo unspecified)", "activity change, negative = cytotoxic": 15.5}
{"smiles": "CCN(CC)CC#CCOC(=O)C(O)(c1ccccc1)C1CCCCC1", "note": "(stereo unspecified)", "activity change, negative = cytotoxic": 9.49}
{"smiles": "CCOC(=O)[C@H](CCc1ccccc1)N[C@H]1CS[C@H](c2cccs2)CN(CC(=O)O)C1=O", "activity change, negative = cytotoxic": 14.3}
{"smiles": "O=P(O)(O)C(O)(Cc1cccnc1)P(=O)(O)O", "Potency": "inactive"}
{"smiles": "COc1ccccc1OCC(O)COC(N)=O", "note": "(stereo unspecified)", "Potency": "inactive"}
{"smiles": "CCN(C)C(=O)Oc1cccc([C@H](C)N(C)C)c1", "Potency": "inactive"}
{"smiles": "CC(=O)[C@H]1CC[C@H]2[C@@H]3CC=C4C[C@@H](O)CC[C@]4(C)[C@H]3CC[C@]12C", "Potency": "inactive"}
{"smiles": "CC(C)C[C@H](NC(=O)[C@H](CCc1ccccc1)NC(=O)CN1CCOCC1)C(=O)N[C@@H](Cc1ccccc1)C(=O)N[C@@H](CC(C)C)C(=O)[C@@]1(C)CO1", "Potency": "23.6 nM (active) and 147 nM (active)"}
{"smiles": "COc1cc2nc(N3CCCN(C)CC3)nc(NC3CCN(Cc4ccccc4)CC3)c2cc1OC", "Potency": "20.8 µM (active)"}
{"smiles": "COc1cc2ncnc(Nc3cccc(Cl)c3)c2cc1OC", "activity change, negative = cytotoxic": -2.52}
{"smiles": "O=C(O)c1cn(C2CC2)c2cc(N3CCNCC3)c(F)cc2c1=O", "Potency": "inactive"}
{"smiles": "CNS(=O)(=O)Cc1ccc2[nH]cc(CCN(C)C)c2c1", "Potency": "inactive"}
{"smiles": "Cn1c(=O)c2c(ncn2CC(O)CO)n(C)c1=O", "note": "(stereo unspecified)", "Potency": "inactive"}
{"smiles": "CC(C)NCC(O)c1ccc(NS(C)(=O)=O)cc1", "note": "(stereo unspecified)", "activity change, negative = cytotoxic": 9.63}
